We go through 23 compounds from PubChem BioAssay (NCATS).

Records with an inconclusive call do not appear. Where a call stands in place of a potency, no number is given. Calls of active or inactive are those of the source. Calls follow the shape of the dose curve; as a rule, active = well fitted inhibition curve with a large enough effect; inconclusive = small, poorly fitted or top-dose-only effect; inactive = flat fitted curve, though single readings scatter.

The target in this experiment is Calcium and integrin-binding protein 1 (Homo sapiens) (UniProt Q99828). As to the kind of experiment: Primary qHTS for Identification of Calcium Integrin Binding Protein 1 (CIB1) Competitor (AID 1508620). Also: top concentration of the series differs between compounds. Particulars: CIB1-GST / FITC-alphaIIb peptide fluorescence polarization; series mostly up to 114 µM. In outline: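 Fluorescence polarization competition: GST-tagged CIB1 (1 uM final) preincubated with compound 15 min at room temperature, then FITC-labelled alphaIIb peptide (100 nM final) added. After 15 min at room temperature, polarization read at Ex 480/Em 540.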
Calcium and integrin-binding protein 1 (Homo sapiens), sequence (Q99828 whole entry, looked up): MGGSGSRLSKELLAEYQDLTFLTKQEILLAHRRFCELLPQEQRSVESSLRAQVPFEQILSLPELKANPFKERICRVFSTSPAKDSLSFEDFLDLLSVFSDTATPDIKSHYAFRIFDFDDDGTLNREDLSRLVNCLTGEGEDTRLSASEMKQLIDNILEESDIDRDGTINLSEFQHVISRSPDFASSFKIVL
Take `O=C(CNC(=O)c1ccc(Cl)cc1)OC(C(=O)Nc1cc(C(F)(F)F)ccc1Cl)c1ccccc1` (stereo not drawn): the Potency entry was “inactive”.
To `O=C(Nc1cncc(-c2cccc3ccccc23)c1)c1cccs1` belongs “inactive”; to `Cn1nnnc1Sc1ncnc2scc(-c3ccccc3Br)c12`, “inactive”; to `COc1cccc(S(=O)(=O)NC2CCN(C#N)C2)c1` (stereo not drawn), “inactive”.
As for `CC(C)Oc1cccc(-c2cnc(N3CCC(C(N)=O)CC3)s2)c1`, the entry is “inactive”.
As for `O=C(Nc1ccccc1)C1CCN(c2nc(-c3ccc(Br)cc3)cs2)CC1`, the entry is “inactive”; as for `COc1ccccc1-c1nnc2n1N=C(c1ccc(OC(F)F)c(OCC3CC3)c1)CS2`, “inactive”.
In the case of `CC(C)c1ccccc1-c1ncc(N(C)C)c(NCc2ccc(-c3cccnc3)cc2)n1`, the Potency entry was “inactive”.
`Oc1cccc2cc(CNc3ccccc3F)cnc12`: the Potency entry is “inactive”.
As for `COc1cccc(-c2nc(SC)nc3sc(C(=O)NC(C)(C)C)c(N)c23)c1`, the entry is “inactive”; as for `O=c1c2ccccc2nc2sc(Nc3ccc4c(c3)OCO4)nn12`, “inactive”.
To `Cc1cnc(-c2ccccc2C(C)C)nc1N(C)Cc1ccc(-c2cccnc2)cc1` belongs “inactive”; to `Fc1cc(-c2nc(Nc3ccc(F)c(F)c3)c3ccccc3n2)ccn1`, “inactive”.
Consider `C#CCOc1ccc(-c2nnc3n2N=C(c2ccc(OC)c(OCC(C)=O)c2)CS3)cc1`, for which the Potency result is “inactive”.
Take `COc1cccc(N2C(=O)c3ccccc3C2=O)c1`: the Potency entry is “inactive”.
As to `CC(C)(C)OC(=O)Cc1nnc(-c2cc3ccccc3[nH]2)o1`, the Potency entry is “inactive”.
As for `Cc1ccc(S(=O)(=O)Nc2cccc3ccc[n+](C)c23)cc1`, the entry is “inactive”.
As for `O=S(=O)(NC[C@@H]1CCC[C@H](CNS(=O)(=O)c2c(F)cccc2F)C1)c1ccc2c(c1)OCCO2`, the entry is “inactive”; as for `Cc1cc(C)nc(NC(=S)N2CCN(c3cc(Br)cc(C(F)(F)F)c3)CC2)c1`, “inactive”.
As for `Cc1ccc(Cn2ncc3c4sc(C)cc4n(C)c3c2=O)c(C)c1`, the entry is “inactive”; as for `O=C(Nc1ccc(-c2nc3ccccc3[nH]2)cc1)Nc1ccc2c(c1)CCCO2`, “inactive”.
`N#Cc1cccc(Nc2ncc(-c3cccc4ccccc34)o2)c1`: the Potency result was “inactive”.
Turning to `COc1ccc(S(=O)(=O)N2CCN(S(=O)(=O)c3ccc4c(c3)OCCO4)CC2)cc1`, the Potency entry is “inactive”.
